From PubChem BioAssay
Calls of active or inactive are those of the source.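 How the source made its calls: active means mean duplicate potentiation above the buffer control mean plus 5 SD of buffer wells; inactive means the rest.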

Each molecule was assayed against Potassium voltage-gated channel subfamily KQT member 2 (Rattus norvegicus) (UniProt O88943) (assay: rat KCNQ2 channel potentiation, selectivity assay for KCNQ1 potentiator project, KCNQ2-CHO-K1 cells (AID 493009;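 further: assay conditions were tuned for KCNQ1 rather than KCNQ2 modulators; signal is max minus min fluorescence divided by baseline after thallium stimulus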)). Conditions: FluxOR thallium flux fluorescence, at 10 µM; active compounds read high, scaled: buffer 0, activator control 100.
Sequence of Potassium voltage-gated channel subfamily KQT member 2 (Rattus norvegicus) (O88943 whole entry, looked up): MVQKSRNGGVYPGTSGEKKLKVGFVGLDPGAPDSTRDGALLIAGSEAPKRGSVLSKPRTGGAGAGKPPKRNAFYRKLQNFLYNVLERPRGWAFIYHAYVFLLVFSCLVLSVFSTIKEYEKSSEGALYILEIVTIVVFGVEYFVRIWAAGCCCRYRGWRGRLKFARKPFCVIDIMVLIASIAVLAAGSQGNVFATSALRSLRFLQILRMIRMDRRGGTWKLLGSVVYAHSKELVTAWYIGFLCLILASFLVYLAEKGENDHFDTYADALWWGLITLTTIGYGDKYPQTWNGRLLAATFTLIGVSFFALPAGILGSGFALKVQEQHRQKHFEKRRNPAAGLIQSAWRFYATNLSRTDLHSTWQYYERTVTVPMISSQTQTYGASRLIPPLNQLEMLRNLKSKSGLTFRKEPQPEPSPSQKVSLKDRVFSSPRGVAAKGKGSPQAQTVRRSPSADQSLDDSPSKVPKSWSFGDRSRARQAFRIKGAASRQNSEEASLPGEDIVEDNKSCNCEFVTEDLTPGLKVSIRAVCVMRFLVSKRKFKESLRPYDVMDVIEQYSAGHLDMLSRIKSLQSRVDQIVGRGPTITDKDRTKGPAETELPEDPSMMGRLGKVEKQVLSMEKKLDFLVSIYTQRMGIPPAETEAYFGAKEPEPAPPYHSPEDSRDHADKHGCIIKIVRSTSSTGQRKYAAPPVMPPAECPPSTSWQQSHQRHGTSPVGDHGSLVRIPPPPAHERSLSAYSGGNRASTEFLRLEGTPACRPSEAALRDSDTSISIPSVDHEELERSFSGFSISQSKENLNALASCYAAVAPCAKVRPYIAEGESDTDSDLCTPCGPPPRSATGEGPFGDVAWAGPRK
For `S=c1[nH]nc(-c2ccco2)n1/N=C/c1ccc(Cl)cc1Cl`, the potentiation was 173% (active).
With `Cc1ccnc(NC(=O)CNC(=O)c2ccc3c(c2)OCO3)c1` the outcome was “inactive”.
`O=C(Nc1nnc(-c2ccc3c(c2)CCCC3)o1)c1c(F)cccc1F` was tested, and the potentiation was 182% (active).
`Cc1ccc(-n2cnnn2)c2cccnc12` was tested, and the outcome was “inactive”.
With `Cc1ccc2nc3c(cc(C(=O)NCC4CCCO4)c(=N)n3C3CCCC3)c(=O)n2c1` (stereo not given) the outcome was “inactive”.
For `O=C1c2ccccc2NC(c2ccccc2O)N1O` (stereo not given), the potentiation was 262% (active).
For `Cc1cc(SCNC(=O)c2ccccc2)ncn1`, the outcome was “inactive”.
For `Cc1ccc(O)c(C(=O)CC(=O)c2cccc(F)c2)c1`, the potentiation was 159% (active).
With `Cc1cccn2c(=O)nc(SCC(=O)N3N=C(c4cccs4)CC3c3ccc(F)cc3)nc12` (stereo not given) the outcome was “inactive”.
`CC(C)[N+]1(C)[C@@H]2CC[C@H]1CC(OC(=O)C(CO)c1ccccc1)C2` (stereo not given in full) was tested, and the outcome was “inactive”.
For `COc1ccc(CN(C)C(=O)c2ccc3ccccc3n2)cc1F`, the outcome was “inactive”.
With `Cc1cc(NC(=O)CSc2cn(CCNC(=O)c3ccc(F)cc3)c3ccccc23)no1` the outcome was “inactive”.
With `O=C(NCC1CCCO1)c1ccc2c(c1)S(=O)(=O)c1ccccc1C2=O` (stereo not given) the outcome was “inactive”.
In the case of `O=C(Nc1nc(=O)c2ccccc2s1)c1ccc(F)cc1`, the potentiation is reported as 152% (active).
In the case of `CC(/C=N/n1c(-c2ccc(C)cc2)n[nH]c1=S)=C\c1ccco1`, the outcome is reported as “inactive”.
For `CCOC(=O)c1c(NC(=O)C(C)N2CCN(C(=O)c3ccco3)CC2)sc2c1CCCC2` (stereo not given), the potentiation was 160% (active).
`O=C(Cn1ncc2c(=O)oc3ccccc3c21)N1CCN(C(=O)c2ccco2)CC1` was tested, and the outcome was “inactive”.
For `S=c1nc(-c2ccccc2)[nH]c2ccc(Br)cc12`, the potentiation was 602% (active).
`COc1cc(CNCc2ccccn2)ccc1OCc1ccc(Cl)cc1` was tested, and the outcome was “inactive”.
`Cc1cc2n(n1)SC(Nc1ccc(F)c(Cl)c1)N2` (stereo not given) was tested, and the outcome was “inactive”.
For `CNC(=O)c1nnsc1S(=O)c1ccc(Cl)cc1` (stereo not given), the outcome was “inactive”.
For `CCCC(=O)Nc1ccc(S(=O)(=O)N2CCC(c3nc4ccccc4[nH]3)CC2)cc1`, the outcome was “inactive”.
`CNc1nc(N)c([N+](=O)[O-])c(Nc2cccc(F)c2)n1` was tested, and the outcome was “inactive”.
With `CCC1CCCCN1C(=S)NC(=O)c1ccc([N+](=O)[O-])cc1` (stereo not given) the potentiation was 280% (active).
With `O=C(Cn1c(C(F)(F)F)nc2ccccc21)N=Nc1c(O)[nH]c2ccc(Br)cc12` the outcome was “inactive”.
For `CCn1c(=S)[nH]c2sc3c(c2c1=O)CCCC3`, the potentiation was 383% (active).
In the case of `Cc1ccccc1-n1cnnc1SCC(=O)N1CCN(c2ccccc2)CC1`, the potentiation is reported as 206% (active).
With `COc1cccc(C(=O)NNC(=O)C(=O)Nc2cccc(Cl)c2C)c1` the potentiation was 299% (active).
For `Nc1nc(-c2ccccc2)c(N=Nc2ccccc2Cl)s1`, the potentiation was 416% (active).
For `Cc1sc(-n2c(C)cc(/C=C3\SC(=S)NC3=O)c2C)c(C#N)c1C`, the outcome was “inactive”.
`ON/C=N/C(=S)Nc1ncc(C(F)(F)F)cc1Cl` was tested, and the potentiation was 218% (active).
For `Cc1c(/C=N\NC(=O)c2ccc(F)cc2)cnn1C`, the outcome was “inactive”.
`O=c1c2cccnc2n(-c2ccccc2)n1Cc1ccc(Cl)cc1` was tested, and the outcome was “inactive”.
For `NNC(=O)c1sccc1OCc1ccc(Cl)cc1Cl`, the outcome was “inactive”.
With `CCCSc1nnc(-c2cnn(-c3ccccc3)c2-n2cccc2)n1C` the outcome was “inactive”.
For `COc1ccc(-c2cc3nc(C)c(CCC(=O)NC(C)CCc4ccco4)c(C)n3n2)c(OC)c1` (stereo not given), the outcome was “inactive”.
In the case of `CC(=O)NC1=C(NC2CCS(=O)(=O)C2)C(=O)c2ccccc2C1=O` (stereo not given), the outcome is reported as “inactive”.
With `CCOc1ccc(C(=O)NC(=S)N(Cc2ccccc2)Cc2ccccc2)cc1` the potentiation was 522% (active).
With `CC1CCN(C(=S)NC(=O)c2cccs2)CC1` the potentiation was 186% (active).
For `Oc1c(N=NC(=S)Nc2ccccc2F)c2ccccc2n1Cc1ccc(F)cc1`, the outcome was “inactive”.
